# Source: PubChem BioAssay (several laboratories)
# The list is not random: actives were taken first. Their share in the collection is about 2%.
# CHT allo act: allosteric activators of human choline transporter CHT; Q9GZV3; CHT-expressing cells, membrane potential dye, choline EC20; stronger effect = higher value; LV-AA mutant CHT in HEK293 cells; B-score at 10 µM; actives 0.49% (n = 310,000); AID 488977;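 active = initial fluorescence not abnormally high and integrated response B-score, plate-corrected, over 3 SD above library mean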
# EP2 mod: modulates human prostaglandin E2 receptor EP2 signaling | P43116 | EP2-expressing cells, cAMP HTRF FRET, PGE2 co-stimulation | induction, % at 25 µM | actives 0.83% (n = 260,000);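 active = compounds whose cAMP rise, as percent of the full-agonist control response, exceeds 60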;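 also: rat C6 glioma line stably carrying human EP2 under a CMV promoter; the protocol text gives 20 µM as final concentration; 100% = response of wells given 1 µM PGE2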
# Target sequence (P43116 whole entry, looked up): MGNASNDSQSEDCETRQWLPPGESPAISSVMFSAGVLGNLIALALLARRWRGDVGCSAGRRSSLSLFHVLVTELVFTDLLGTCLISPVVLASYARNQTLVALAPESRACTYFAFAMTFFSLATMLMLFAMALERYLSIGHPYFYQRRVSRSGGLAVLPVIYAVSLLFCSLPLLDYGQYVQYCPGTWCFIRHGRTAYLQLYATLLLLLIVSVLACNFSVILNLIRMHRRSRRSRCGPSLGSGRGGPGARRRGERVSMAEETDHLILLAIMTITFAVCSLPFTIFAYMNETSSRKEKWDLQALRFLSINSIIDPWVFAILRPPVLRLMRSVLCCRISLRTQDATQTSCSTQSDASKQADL
# EP2 antag: EP2 receptor (human) inhibition; P43116; C6 glioma cells expressing human EP2, cAMP TR-FRET; cells stimulated with saturating PGE2; inhibition, % at 25 µM; actives 0.52% (n = 260,000); AID 1422;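 active = percent inhibition above 40 after rounding to a whole number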;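 also: rat C6 glioma host cells with rolipram phosphodiesterase inhibitor present; the protocol text gives 20 µM as final concentration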
# CHT inh: inhibitors of human choline transporter CHT; Q9GZV3; CHT-expressing cells, membrane potential dye, choline response; stronger effect = lower value; B-score at 10 µM; actives 0.86% (n = 310,000); AID 488975;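 active = B-score over 3 SD under the library average, and starting fluorescence ratio not unusually high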;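 also: choline stimulus applied at its EC90 after an EC20 pre-addition; B-score computed on integrated fluorescence ratio after choline addition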
# CHT block conf: confirmation of human choline transporter CHT inhibitors; shares compounds with CHT inh; AID 493221; actives 70% (n = 2,400); CHT activity remaining % of control (stronger effect = lower value), % at 10 µM; CHT-expressing cells, choline membrane potential dye; LV-to-AA substituted CHT, HEK293 cells;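 active = choline transporter activity left, mean of duplicates at 10 µM, below buffer-only control mean minus 3 SD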;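 also: depolarization triggered by choline at its EC90 following an EC20 pre-addition; 0% = hemicholinium-3 full block and 100% = buffer-only control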
# HEK293 CHT ctr: counter-screen for CHT inhibitors: effect in parental HEK293 cells. AID 493222. actives 4% (n = 2,400). membrane potential dye, choline response; active = decrease or increase beyond buffer ±3SD. membrane potential ratio readout (active if shifted either direction beyond buffer ±3SD; no single direction) at 10 µM. shares compounds with CHT inh;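 also: parental cells lack the transporter so any hit is non-specific; ratio is peak minus trough fluorescence over baseline after EC90 choline challenge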
# * hit, by the source's call; i = inactive; . = no result given.
SMILES,CHT allo act,EP2 mod,EP2 antag,CHT inh,CHT block conf,HEK293 CHT ctr
CCCCCCCCC[n+]1cccc2c3ccccc3ccc21,i,-13,7,-6.8*,59%*,i
CN(C)CCSc1nc(-c2ccccc2)nc2c1COC(C)(C)C2,i,6,3,i,.,.
CC1Cc2nc(SCC(=O)N3CCCc4ccccc43)n(C)c(=O)c2S1 (stereo unspecified),i,24,7,-7.6*,24%*,i
CCn1cc(C(=O)N2CCCCC2)c(=O)c2cc(S(=O)(=O)N3CCC(C)CC3)ccc21,i,-6,3,-6.2*,34%*,i
COc1cccc(OCC2CCCN(S(=O)(=O)c3cccnc3)C2)c1 (stereo unspecified),.,-34,10,.,.,.
CCN(CC)CCCN1C=C2C(=O)C(C)(OC(=O)CCC(=O)OC)C(=O)C=C2C=C1C1CC1 (stereo unspecified),i,.,11,-5.7*,45%*,i
CCCn1nc([N+](=O)[O-])c(C(C#N)c2nc3ccccc3o2)c(Cl)c1=O (stereo unspecified),i,-7,16,-12*,16%*,i
Cc1nc2sc3c(c2c2nn(CC(=O)N4CCOCC4)c(=O)n12)CCC(C)C3 (stereo unspecified),.,-7,.,.,.,.
CN1CCN(C(=S)c2ccc(-c3cc(Cl)ccc3Cl)o2)CC1,i,24,8,-9.7*,i,i
CS(=O)(=O)N(CC(=O)Nc1ccc2c(c1)OCCO2)c1cccc2ccccc12,.,-44,19,.,.,.
O=[N+]([O-])c1cc(Br)c(Nc2ccccc2)c([N+](=O)[O-])c1,i,.,.,i,.,.
Cc1nc(SCC(=O)NC(=O)NCc2ccccc2)nc(C)c1C,i,-16,19,-6.2*,69%*,i
Cc1ccc(OCC(=O)NNC(=O)C2CCN(c3nc(C)cc(C)n3)CC2)cc1,i,21,17,i,.,.
Cc1csc(NC(=O)CN2CCC(C(=O)c3ccc4c(c3)OCCO4)CC2)n1,.,-4,6,.,.,.
Cc1ccc2oc(-c3cc(NC(=O)c4ccncc4)ccc3Cl)nc2c1,.,26,12,.,.,.
Cc1ccccc1OC(C)C(=O)Nc1ccc(S(=O)(=O)Nc2nccs2)cc1 (stereo unspecified),i,.,.,-7.2*,47%*,i
NS(=O)(=O)c1ccc(NC(=O)Nc2ccc(S(N)(=O)=O)cc2)cc1,i,-10,7,-13*,i,i
Cc1ccccc1Nc1nnc(SCC2CCCCO2)s1 (stereo unspecified),i,-11,7,i,.,.
O=S(=O)(c1ccc2ccccc2c1)N1CCN=C1SCc1cccnc1,i,-69,14,-5*,i,i
O=C(CSc1c2c(nc3cc(Cl)ccc13)CCCC2)NCCN1CCOCC1,i,19,8,i,.,.
CS(=O)(=O)N(CC(=O)NC1CCCC1)c1ccc2c(c1)OCO2,.,-26,10,.,.,.
CC(C)n1c(=O)n(CC(=O)NCc2cccs2)c2cccnc21,.,-3,.,.,.,.
Cc1cc2c(ncn2Cc2ccccc2)c([N+](=O)[O-])c1C,i,14,7,-5.3*,51%*,i
Cc1nonc1NC(=O)CSc1ccc(-c2ccccc2)nn1,i,19,8,-8*,23%*,i
CC(=O)n1cc(Nc2ccc([N+](=O)[O-])cc2)c2ccccc21,i,-54,-1,i,.,.
SMILES,CHT allo act,EP2 mod,EP2 antag,CHT inh,CHT block conf,HEK293 CHT ctr
Cc1ccc(C(=O)N/C(=C/c2cccs2)C(=O)N2CCCCCC2)cc1,i,9,5,i,.,.
COc1ccccc1OCCN(C)C(=O)c1cc(=O)c2cc(C)c(C)cc2o1,.,-23,7,.,.,.
Cc1cc(C)c2[nH]c(=O)c(C(c3nnnn3CC3CCCO3)N3c4ccccc4CC3C)cc2c1 (stereo unspecified),.,8,14,.,.,.
O=C(c1ccccc1F)N1CCC(n2nnc3cccnc32)CC1,.,-64,.,.,.,.
O=C(c1ccc(CN2CCc3ccccc3C2)cc1)N1CCN(c2ccc(F)cc2)CC1,i,.,16,-5*,i,i
Cc1cc(C)n(CC(O)CN(Cc2ccco2)Cc2cccc3ccccc23)n1 (stereo unspecified),.,-5,8,.,.,.
CC1CCN(S(=O)(=O)c2ccc3c(c2)c(=O)c(C(=O)NC2CCCC2)cn3C)CC1,i,-31,6,-7.3*,52%*,i
Cc1cc2c(s1)c1cnn(CC(=O)NC3CCCCC3)c(=O)c1n2C,.,-1,.,.,.,.
O=C(c1ccco1)N1CCN(C(=O)C2Cc3ccccc3CN2S(=O)(=O)c2ccc(F)cc2)CC1 (stereo unspecified),i,17,13,i,.,.
OC(CNCc1ccccc1)c1ccccc1 (stereo unspecified),i,-14,12,i,.,.
C=CCn1c(C(NC(=O)c2ccc(C)cc2)C(C)C)n[nH]c1=S (stereo unspecified),.,-38,5,.,.,.
CC1SC(=Nc2ccc(Cl)cc2)NC1=O (stereo unspecified),.,-25,13,.,.,.
CC(C)OC(=O)CN1CCN(C2c3ccccc3-c3ccccc32)CC1,i,27,10,-5.6*,70%*,i
Cn1c(C(=O)O)c(C=O)c2ccccc21,i,28,5,-6.7*,i,i
O=C(CSc1nnc(NC(=O)C2CC2)s1)Nc1ccccc1F,.,-8,15,.,.,.
O=C(CN1CCN(Cc2ccccc2Cl)C1=O)NC1CCCCCCC1,i,7,11,-5.2*,i,i
COc1cc(C(=O)Nc2scc(-c3ccccc3)c2C(=O)O)cc(OC)c1OC,i,.,.,i,.,.
Cc1ccc(S(=O)(=O)NC(=O)COc2cc(C)ccc2C(C)C)cc1,i,.,.,-5.9*,50%*,i
CCOC(=O)c1nn(-c2ccc(Cl)cc2)c2nnc(Cc3ccc(C)cc3)c(=O)n12,i,40,8,-5.9*,i,i
Cc1c(Cl)cccc1NC(=O)CSc1nc(C2CC2)nc2ccccc12,.,24,8,.,.,.
Cc1cc(C)cc(NC(=O)c2ccc(N3C(=O)C4CCCCC4C3=O)cc2)c1 (stereo unspecified),i,.,.,-5.5*,65%*,i
COC(=O)c1ccc(O)c(Sc2cc(C(=O)OC)ccc2O)c1,i,-3,.,-5.3*,i,i
CC(=O)Oc1ccc2nc(-c3ccco3)oc(=O)c2c1,i,.,.,-10*,i,i
CN(c1ccccc1)c1nc(-n2ccnc2)nc(-n2ccnc2)n1,i,26,.,i,.,.
COC(=O)C[C@H]1C(C)(C)C2(O)OC34CC2C(=O)[C@]1(C)C3CC[C@]1(C)C4=CC(=O)O[C@H]1c1ccoc1 (stereo partly specified),.,-14,5,.,.,.
CN(C)S(=O)(=O)c1ccc(NC(=O)C2CC3C=CC2C3)cc1 (stereo unspecified),i,13,2,-6.7*,i,i
